# Biological target: Acyl-protein thioesterase 2 (Homo sapiens) (UniProt O95372)
# Assay: LYPLA2 enzyme kinetics with inhibitors – biochemical, substrate-based fluorescence, Ki, Km, Vmax, late-stage follow-up (AID 652001)
# Conditions: recombinant LYPLA2, resorufin acetate hydrolysis fluorescence, measured here: LYPLA2 (no test compound); Km: enzyme Km; Vmax: enzyme Vmax
# Sequence of Acyl-protein thioesterase 2 (Homo sapiens) (O95372 whole entry, looked up): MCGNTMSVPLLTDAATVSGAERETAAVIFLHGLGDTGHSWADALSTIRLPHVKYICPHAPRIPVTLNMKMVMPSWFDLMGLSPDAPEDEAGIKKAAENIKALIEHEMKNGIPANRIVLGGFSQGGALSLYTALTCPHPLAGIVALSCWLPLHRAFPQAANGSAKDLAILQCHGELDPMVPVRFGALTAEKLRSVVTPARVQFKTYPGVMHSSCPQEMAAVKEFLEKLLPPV
structure (smiles),measurement,value
COc1ccc(N2CCN(C(=O)c3cc4c(s3)-c3ccccc3S(=O)(=O)C4)CC2)cc1,Km,24.4 µM
same,Vmax,13.8 nM
